Compounds with a hit are over-represented: about 0.66% of the library has one in this group of screens.
Rango dissoc inh – inhibition of RanGTP-driven Rango-importin beta dissociation | O95149+P62826 | Biochemical FRET Rango-importin beta, RanGTP-induced dissociation | Potency, µM (highest dose often 46.1 µM), inactives show top-dose activity change, negative = inhibition | hit rate 0.071% among 340,000 | AID 540253; further: % of control where 0% means no effect; nearly all actives have a fitted effect of over 45% in size
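FRET read at 45 min, room temperature: inhibitors block the CFP/YFP signal rise when RanGTP (0.6 uM Ran, 2 mM GTP, 0.2 uM RCC1) frees Rango (0.1 uM) from importin beta (0.25 uM). Pre-read after 5 min compound exposure flags interference.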
Rango-impB inh – Rango-importin beta binding inhibition | Rango CFP/YFP FRET sensor + importin beta, 45 min | Potency, µM (highest dose often 92.2 µM), without a hit: at the highest dose inhibition of complex formation | hit rate 0.031% among 340,000;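 further: 0% = DMSO wells and 100% = buffer wells lacking importin beta; nearly all actives have a fitted effect of over 15% in size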
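FRET biosensor Rango (snurportin 1 IBB between N-terminal EYFP and C-terminal Cerulean), 50 nM in PBS/1 mM DTT/0.02% Tween-20/0.1% BSA, preincubated 5 min RT with compound; 0.125 microM importin beta added, 45 min RT, CFP/YFP FRET ratio read.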
gsp antagonist – antagonizes gsp, the McCune-Albright syndrome mutation | Potency, µM (series often up to 76.9 µM), for the others: at the top dose activity change, negative = inhibition, usual class: inhibitors | gsp-mutant cells, cAMP HTRF, 30 min | hit rate 0.4% among 340,000; calls by dose curve; cell line not stated here;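 further: intracellular cAMP measured with PDE inhibitor Ro 20-1724 present during compound exposure; on the % scale 0 is the no-effect control and ±100 the full control effect; nearly all actives have a fitted effect of over 65% in size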
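G418-selected cells were plated in DMEM/10% FBS for 16-24 h at 37C, then treated with compounds plus the PDE inhibitor […] (300 uM solution added) for 30 min at 37C. Intracellular cAMP was measured by HTRF after 30 min lysis at room temperature.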
gsp agonist – agonists of gsp mutant (McCune-Albright syndrome); gsp mutant cells, cAMP HTRF, 30 min; Potency, µM (series often up to 76.9 µM), for the others: at the highest dose activation (cAMP increase), usual class: activators; hit rate 0.13% among 340,000; active means well fitted activation curve with a large enough effect; inconclusive means small, poorly fitted or top-dose-only effect, or another doubt; inactive means no such curve, though single readings can be large or run the other way; cell line not stated here;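 further: phosphodiesterase inhibitor Ro 20-1724 added with compounds to block cAMP breakdown; nearly all actives have a fitted effect of over 60% in size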
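Cells in DMEM/10% FBS with G418 were pretreated with compounds in DMSO plus […] (300 uM stock) for 30 min at 37C. cAMP was measured by HTRF (cAMP-d2 plus anti-cAMP antibody-K) after 30 min at room temperature.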
An asterisk follows results filed as active; ? = inconclusive; . = no result given; [ ] = another dose, or the depositor's remark. Unless noted, the call rests on the fitted dose curve. Potency means the concentration at half of the fitted maximal effect.

SMILES	Rango dissoc inh	Rango-impB inh	gsp antagonist	gsp agonist
CCSc1nnc(NC(=O)C(C)(C(F)(F)F)C(F)(F)F)s1	1%	4%	22µM*	7%
COCCCNC(=S)N1CCN(c2nc(-c3ccccc3)cs2)CC1	1%	0%	32µM*	?
O=C1N/C(=N/N=C/c2ccco2)SC1Cc1ccccc1 (stereo not drawn)	-1%	-2%	-3%	-10%
CCC(C(=O)O)N1C(=O)/C(=C/c2cccn2C)SC1=S (stereo not drawn)	?	?	?	-20%
Cc1ccc(C(=O)Nc2cccc(C(F)(F)F)c2)cc1NC(=O)c1csc(-c2ccncc2)n1	-4%	1%	-20%	13%
COC(=O)Cc1ccc(NC(=O)c2ccc3c(c2)C(=O)N(Cc2cccnc2)C3=O)cc1	-1%	-3%	-11%	-19%
COc1ccc(C)cc1NC(=O)c1cccc(-c2ccc(OC(C)=O)cc2)c1	4%	0%	25µM*	6%[15.4 µM]
COc1ccc(/C=C2/SC(=S)NC2=O)cc1OCc1ccccc1	-9%	-4%	?	-5%[15.4 µM]
COc1cc(-c2cc(-c3ccccc3)nc(SCC(=O)Nc3nccs3)c2C#N)cc(OC)c1OC	?	?	-16%	8%
COc1ccccc1NC(=O)Nc1ccnn1C1CCN(C(=O)C2CCOC2)CC1 (stereo not drawn)	.	.	.	3%
COc1cc2[nH]c(=O)c(C(=O)NCc3ccc(C)cc3)c(O)c2cc1OC	.	.	.	-21%
CC(C)c1ccc(NC(=O)c2ccc3c(c2)C(=O)N(Cc2cccnc2)C3=O)cc1	-20%	-2%	35µM*	?
COC(=O)c1ccccc1-c1ccc(/C=N/Nc2nc(N3CCCC3)nc(N3CCCC3)n2)o1	-24%	?	25µM*	0%[15.4 µM]
c1ccc(CN2CCN(c3ncnc4c3[nH]c3ccccc34)CC2)cc1	0%	-2%	32µM*	-31%
O=C1NCCN1c1ncc([N+](=O)[O-])s1	31%	-1%	5%	.
O=C(O)c1ccccc1SCc1cn2cc(Br)ccc2n1	0%	-1%	26%	10µM*
COc1ccccc1NC(=O)C(C)OC(=O)c1cc2ccccc2[nH]1 (stereo not drawn)	-5%	0%	35µM*	-8%
C=CCN(C(=O)C1CC(=O)N(C2CCCC2)C1)c1nc(-c2ccc(S(C)(=O)=O)cc2)cs1 (stereo not drawn)	4%	?	40µM*	5%
CN1C(=O)C(N=Nc2ccc([N+](=O)[O-])cc2)SC1=S (stereo not drawn)	0%	-4%	32µM*	?
Cc1ccc2cc(/C=C(\C#N)C(N)=O)c(N3CCCCC3)nc2c1	0%	?	-14%	?
CCN(CC)CCCNC(=S)N1CCN(c2nc(-c3ccccc3)cs2)CC1	9%	7%	14%	6%
N#C/C(=N\Nc1cccc(C(F)(F)F)c1)C(=O)c1csc(-c2cccnc2)n1	0%	0%	25µM*	-11%
COc1ccc(CC(CC(=O)O)C(=O)Nc2ccc(Cl)c(Cl)c2)cc1 (stereo not drawn)	-3%	5%	18µM*	4%
COc1ccc(Nc2nc(N3CCCC3)c3ccccc3n2)cc1	5%	1%	-10%	8%
Cc1nn(-c2ccccc2)c(C)c1NC(=O)COc1ccc2ccccc2c1	1%	-1%	16µM*	-56%
SMILES	Rango dissoc inh	Rango-impB inh	gsp antagonist	gsp agonist
CC1(C(=O)OCC(=O)Nc2nc(-c3ccc(F)c(F)c3)cs2)CC1(Cl)Cl (stereo not drawn)	-15%	-2%	50µM*	-31%
COc1ccc2c(c1)[nH]c1c(N3CCSCC3)ncnc12	1%	1%	28µM*	-9%[15.4 µM]
CN1C(=O)CCS(=O)(=O)C1c1ccc(Cl)c(Cl)c1 (stereo not drawn)	.	.	.	-77%
N=c1c(C(=O)NCc2ccc3c(c2)OCO3)cc2c(=O)n3ccccc3nc2n1CC1CCCO1 (stereo not drawn)	?	?	-2%	28µM*
COc1cccc(-c2cc3c(=O)n(-c4ccccc4)c(=S)[nH]c3s2)c1	-1%	0%	19%	11µM*
O=C(NN1C(=O)c2ccccc2NC1c1ccc([N+](=O)[O-])o1)c1ccc([N+](=O)[O-])cc1 (stereo not drawn)	-7%	?	29%	1.8µM*
COC(=O)c1ccccc1NC(=O)CSc1nc2ccsc2c(=O)n1Cc1ccc(C(=O)O)cc1	.	.	.	-29%
